# Source: PubChem (National Center for Advancing Translational Sciences (NCATS))
# Cruzain noTriton = cruzain (T. cruzi) inhibition without detergent | purified cruzain, Z-FR-AMC fluorescence, no detergent | actives 2.3% (n = 200,000) | Potency, µM, for the others: max response, negative = inhibition, most hits filed as inhibitors | P25779 | AID 1476;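 further: plate controls were enzyme without inhibitor for no effect and buffer without enzyme for full effect; nearly all actives have a fitted effect of over 40% in size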
# Target sequence (P25779 123-467 limits assumed): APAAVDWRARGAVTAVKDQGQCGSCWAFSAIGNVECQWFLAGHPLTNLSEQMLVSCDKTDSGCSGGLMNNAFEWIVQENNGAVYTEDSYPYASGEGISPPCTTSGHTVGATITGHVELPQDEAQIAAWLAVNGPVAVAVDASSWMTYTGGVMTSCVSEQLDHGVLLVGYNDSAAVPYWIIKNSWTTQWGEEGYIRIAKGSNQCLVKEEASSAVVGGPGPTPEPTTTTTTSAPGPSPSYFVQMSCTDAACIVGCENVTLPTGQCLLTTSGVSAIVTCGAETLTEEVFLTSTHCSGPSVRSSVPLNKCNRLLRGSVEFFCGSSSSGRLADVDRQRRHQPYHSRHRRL
#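 Detergent-free condition (0.00005% Triton X-100) in acetate buffer pH 5.5 with DTT. 1.5 nM enzyme and compound were pre-mixed 15 min, then 2 uM Z-FR-AMC substrate added; reaction progress from fluorescence change between first and third reads (60 s).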
# Cruzain Triton = blocks cruzain activity in presence of Triton detergent; Potency, µM, inactives show max response, negative = inhibition, hits mostly inhibitors; AID 1478; purified cruzain, Z-FR-AMC fluorescence, 0.01% Triton; actives 0.43% (n = 200,000);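 further: plate controls were neutral wells for no effect and buffer without enzyme for full effect; nearly all actives have a fitted effect of over 40% in size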
#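 Steps: dispense cruzain (1.5 nM final) in acetate buffer pH 5.5 with DTT and 0.01% Triton X-100; pin-transfer compounds; incubate 15 min RT; add Z-FR-AMC (2 uM final); read fluorescence every 30 s, using the 60 s intensity change.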
# * marks the source's active call; other numbers are inactive results; ? = inconclusive. This is a sample that favours compounds with a hit; in the whole collection about 2.4% have one here. The call rests on the fitted dose curve; in most records, active means well fitted curve in the direction sought with a large enough effect; inconclusive means small, poorly fitted or top-dose-only effect, or another doubt; inactive means no such curve, though single readings can be large; an effect the other way counts as inactive or inconclusive. Potency means the concentration at half of the fitted maximal effect.
SMILES,Cruzain noTriton,Cruzain Triton
COc1ccc2c(CNCc3ccc(C)o3)c(C(=O)O)n(Cc3ccccc3)c2c1,-12%,-2%
CCOc1ccc(C2C(C#N)=C(N)N3C(=C2C#N)Sc2ccccc23)cc1 (stereo not given),?,-10%
CCOC(=O)C1(C)C=C(Nc2ccc(O)cc2)C(=O)N1c1ccc(O)cc1 (stereo not given),-9%,-7%
CC(C)(C)c1cc[n+](/C(C(=S)NC2CC2)=C(/[O-])c2ccc(Cl)s2)cc1,-5%,-10%
O=C1C2CC=CCC2C(=O)N1Cc1ccccc1Cl (stereo not given),12%,0%
O=S1(=O)C=C(Sc2nc3ccccc3s2)c2ccccc21,?,-8%
O=C1CCCC2=C1C(c1cn(-c3ccccc3)nc1-c1cccs1)c1c([nH]c(=O)[nH]c1=O)N2 (stereo not given),13µM*,14µM*
CCOC(=O)/C=C/C(=O)OCC(=O)Nc1ccc(OC)c(Cl)c1,16µM*,13µM*
CCOC(=O)CCCCC(=O)c1[nH]c(=O)[nH]c1CSc1nc(-c2ccccc2)c(C#N)c(=O)[nH]1,?,-7%
COc1ccc(-c2cc(C(F)(F)F)nc(SCC(=O)Nc3sc4c(c3C#N)CCC4)n2)cc1,13µM*,-11%
CCN(CC)c1ccc(-c2nn3c(-c4n[nH]c5c4CCC5)nnc3s2)cc1,0%,-2%
CSc1nc(C)cc(Nc2ccc(O)c(CN3CCOCC3)c2)n1,4%,2%
O=C1NC(CCc2ccccc2)C(=O)N1Cc1ccccc1Cl (stereo not given),5%,-6%
CCCN(CCC)CCCNC(=O)c1cc2cc3ccc(OC)cc3nc2o1,?,25µM*
CCc1ccccc1Nc1nn2c(=O)c3ccc(C(=O)NCCC4=CCCCC4)cc3nc2s1,25µM*,-4%
Nc1nc(-c2cccc([N+](=O)[O-])c2)cc(-c2cc(-c3cccc([N+](=O)[O-])c3)nc(N)n2)n1,2%,-2%
COc1cc(/C=C(/C#N)c2ccc(C)cc2)ccc1Oc1ccc([N+](=O)[O-])cn1,25µM*,5%
CCCSc1nc2c(c(=O)[nH]c(=O)n2C)n1Cc1ccc(C)cc1,-23%,0%
Nc1nc(SCc2ccccc2Cl)nc2nc3c(cc12)CCCC3,4%,-15%
COc1ccc2[nH]cc(CCNc3ncncc3-c3ccccc3OC)c2c1,8%,5%
CCc1ccccc1Nc1nn2c(=O)c3ccc(C(=O)Nc4ccc(OC)cc4)cc3nc2s1,-20%,-2%
O=C(NCc1ccncc1)Nc1cccc(Cl)c1,-2%,1%
CCc1ccccc1NC(=O)COc1ccc2c(=O)c(Oc3cc(C)ccc3C)coc2c1,?,-5%
O=C(Nc1cccnc1)C1CCCN(S(=O)(=O)c2ccccc2)C1 (stereo not given),3%,5%
N#Cc1cc(-c2ccc(Cl)cc2)cn(Cc2c(Cl)cccc2Cl)c1=O,-23%,0%
SMILES,Cruzain noTriton,Cruzain Triton
CCCc1cc2c(c(NC(C)=O)n1)c(=O)oc1ccccc12,?,-14%
COc1ccc(C(=O)Nc2cc(C(C)C)c(O)c(S(=O)(=O)c3ccc(Cl)cc3)c2C)cc1,?,-2%
O=C(N/N=C/c1ccc(-c2cccc(C(F)(F)F)c2)o1)c1ccccc1O,10µM*,-6%
CCOc1ccc(CCNC(=O)C2CCN(c3nnc(-n4cccc4)s3)CC2)cc1OCC,14%,-5%
O=C1OCCN1C(=O)[C@H]1[C@H](c2ccc(F)cc2)C(c2cccc(Cl)c2)=NN1c1ccccc1,20µM*,-4%
O=C(COC(=O)/C=C/c1ccc(OC(F)F)cc1)Nc1ccc(S(=O)(=O)N2CCCC2)cc1,-1%,-3%
COc1ccc(C)cc1NCc1cc(=O)oc2cc(-c3ccccc3)c(O)cc12,32µM*,-2%
COc1cccc(-c2nnc(SCC(=O)N(C)c3ccccc3)o2)c1,1%,-2%
Cn1c(NC(=S)Nc2ccccc2)nc2ccccc21,?,1%
Cc1ccc2c(c1)C(=O)OC(C(=O)Nc1ncc(Cc3ccc(Cl)cc3)s1)C2 (stereo not given),1%,0%
CC1CCN(c2ccc(/C=C(\C#N)c3nn(-c4ccccc4)c(N)c3C#N)cc2[N+](=O)[O-])CC1,-11%,-3%
CN1CCN(S(=O)(=O)c2cccc(C(=O)Nc3nc(-c4ccccc4)cs3)c2)CC1,-6%,-11%
Cc1ccc2nc(/C(C#N)=C\c3ccc(Oc4ccc([N+](=O)[O-])cn4)cc3)[nH]c2c1,10µM*,-1%
Cc1ccc(C(=O)C(OC(=O)CNS(=O)(=O)c2ccccc2)c2ccccc2)cc1 (stereo not given),32µM*,?
O=C(COC(=O)Cc1ccc(S(=O)(=O)N2CCCCC2)s1)Nc1ccc2c(c1)OCO2,10µM*,-10%
CCOC(=O)c1c(C)[nH]c(C(=O)COC(=O)CCSc2ccccc2)c1C,-16%,25µM*
CCc1nc2ccc(C(=O)NCc3cccc(Br)c3)cc2nc1CC,-10%,0%
CCn1c(=O)n(CC)c2cc(S(=O)(=O)N3CCOCC3)ccc21,1%,-1%
CCCOc1ccc(-c2nnn(CC(=O)c3c[nH]c4ccccc34)n2)cc1,7.9µM*,2%
COc1ccc(C(=O)CSc2nnc(-c3cc(C)on3)o2)cc1,-16%,-5%
COc1ccccc1NC(=O)c1ccc(NC(=O)COC(=O)CC(NC(=O)c2ccccc2Cl)c2ccccc2)cc1 (stereo not given),20µM*,-6%
COc1ccc(Nc2ncc(C(=O)N3CCN(Cc4ccccc4)CC3)c3ccccc23)cc1,0%,0%
CCOC(=O)c1c(/N=C/c2c(O)n(-c3ccccc3F)c(=S)[nH]c2=O)sc2c1CCCC2,16µM*,-11%
Cc1ccc(-c2csc(C3C(N)=NC(S)=C(C#N)C34CCCCC4)n2)cc1 (stereo not given),16µM*,-9%
COc1ccccc1NC(=O)N1CCCC1C(=O)NCc1ccc(F)cc1 (stereo not given),8%,3%
SMILES,Cruzain noTriton,Cruzain Triton
COc1ccc(C(=O)Nc2cc(C(=O)c3ccccc3)c(C)oc2=O)cc1,16µM*,13µM*
CCCN(CCC)C(=O)SCC,-3%,7%
COP(=O)(OC)c1nc(-c2cccc3ccccc23)oc1NCCc1ccccc1,?,25µM*
COc1ccc(NC(=O)c2ccc3c(=O)n4nc(Nc5cc(C)ccc5C)sc4nc3c2)cc1,1%,-3%
O=C(CSc1nnc(C2CC2)n1-c1ccccc1)NCCc1ccc(F)cc1,1%,-2%
COc1ccc2[nH]c3c(NCCCN4CCCC4=O)ncnc3c2c1,-23%,?
CC1=NOC(=O)/C1=C\c1ccc(-c2cccc(Cl)c2)o1,?,-22%
O=C(Nc1ccc(Cl)cc1)Nc1nnc(SCc2ccccc2)s1,7.9µM*,-1%
COc1ccc(CNc2ncnc3c2c(-c2ccccc2)cn3-c2ccccc2)cc1,6%,1%
O=C(O)Cc1sc(N/N=C\c2ccccc2)nc1-c1ccccc1,?,-9%
NC(=O)c1c(NC(=O)c2ccc(S(=O)(=O)N3CCOCC3)cc2)sc2c1CCCCC2,?,-4%
FC(F)(F)c1cnc(-c2cnc3c(-c4ccc(Cl)cc4)cnn3c2)c(Cl)c1,10µM*,5%
COc1ccccc1NC(=O)CN1C(=O)C2(OCCCO2)c2ccccc21,-10%,-3%
CCOC(=O)CNS(=O)(=O)c1ccc(C)cc1,-5%,-1%
Cc1ccc(C(=O)c2oc3ccccc3c2NC(=O)c2cc(-c3ccccc3O)n[nH]2)cc1,?,0%
CCc1ccccc1NC(=O)CSc1nc2c(c(-c3ccco3)c1C#N)CCCC2,-17%,-7%
COc1ccc(C)cc1NC(=O)c1c(C)oc2ncn(CC(C)C)c(=O)c12,?,-6%
C/C(Cl)=C\Cn1c(Nc2ccccc2)nc2c1c(=O)n(C)c(=O)n2C,-4%,-6%
